Laboratory results as given in PubChem BioAssay AID1159580 (chemical genetic matrix, 2015).
Screen size: about 5,500 compounds; about 2,000 (36%) were called active. Roughly 18% stayed inconclusive and do not appear here. Cut-off read from the data, not from the text of the source: active = normalized growth mostly below about 0.91 (no sharp cut-off); inconclusive = no clear call, values can overlap the other calls; inactive = mostly above about 0.92. The list shows a part of the results.

Assay: chemical genetic growth profiling, strain panel (AID 1159580);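 note: tested at 20 µM; growth read once vehicle control cultures reached saturation at 30 °C; 1 = growth at the plate median or of vehicle wells; lower values mean less growth of the strain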
Details: growth OD
[1] = S. cerevisiae deletion strains, locus YJR075W, strain HOC1, active compounds read low
[2] = S. cerevisiae deletion strains, locus YMR307W, strain GAS1, active compounds read low
[3] = S. cerevisiae deletion strains, locus YNL153C, strain GIM3, active compounds read low

Measured: normalized growth

CN1CCC(c2c[nH]c3ccc(O)cc23)CC1
inactive: S. cerevisiae deletion strains, locus YAL040C, strain CLN3, active compounds read low 0.986 | S. cerevisiae deletion strains, locus YCL061C, strain MRC1 (second series), active compounds read low 1.01 | S. cerevisiae deletion strains, locus YDR150W, strain NUM1, active compounds read low 1.01 | S. cerevisiae deletion strains, locus YDR363W, strain ESC2, active compounds read low 1 | S. cerevisiae deletion strains, locus YER002W, strain NOP16, active compounds read low 0.987 | [1] 1.01 | [2] 0.988 | [3] 0.948 | S. cerevisiae deletion strains, locus YNL175C, strain NOP13, active compounds read low 1.01 | S. cerevisiae deletion strains, locus YNL197C, strain WHI3, active compounds read low 0.999 | S. cerevisiae deletion strains, locus YNL224C, strain SQS1, active compounds read low 1.02 | S. cerevisiae deletion strains, locus YOR083W, strain WHI5 (second series), active compounds read low 1.04 | S. cerevisiae deletion strains, locus YPL055C, strain LGE1, active compounds read low 0.996

CSCCC(NC=O)C(=O)NC(C)C(=O)O (stereo not drawn)
inactive: S. cerevisiae deletion strains, locus YBR021W, strain FUR4, active compounds read low 0.982 | S. cerevisiae deletion strains, locus YBR229C, strain ROT2, active compounds read low 0.989 | S. cerevisiae deletion strains, locus YCL029C, strain bik1, active compounds read low 0.983 | S. cerevisiae deletion strains, locus YDL035C, strain GPR1, active compounds read low 1.01 | S. cerevisiae deletion strains, locus YDL074C, strain BRE1, active compounds read low 1.02 | S. cerevisiae deletion strains, locus YDL101C, strain DUN1, active compounds read low 0.998 | S. cerevisiae deletion strains, locus YDL134C, strain PPH21, active compounds read low 0.989 | S. cerevisiae deletion strains, locus YDL185W, strain tfp1, active compounds read low 0.977 | S. cerevisiae deletion strains, locus YDL192W, strain arf1, active compounds read low 0.972 | S. cerevisiae deletion strains, locus YDR101C, strain arx1, active compounds read low 0.983 | S. cerevisiae deletion strains, locus YDR162C, strain NBP2, active compounds read low 0.997 | S. cerevisiae deletion strains, locus YDR318W, strain mcm21, active compounds read low 0.988 | S. cerevisiae deletion strains, locus YDR388W, active compounds read low 0.985 | S. cerevisiae deletion strains, locus YDR502C, strain sam2, active compounds read low 0.992 | S. cerevisiae deletion strains, locus YEL061C, strain CIN8, active compounds read low 0.995 | S. cerevisiae deletion strains, locus YER110C, active compounds read low 0.976 | S. cerevisiae deletion strains, locus YER155C, strain BEM2, active compounds read low 0.993 | S. cerevisiae deletion strains, locus YER167W, strain BCK2, active compounds read low 0.988 | S. cerevisiae deletion strains, locus YGL078C, strain dbp3, active compounds read low 0.978 | S. cerevisiae deletion strains, locus YGL086W, strain mad1, active compounds read low 0.996 | S. cerevisiae deletion strains, locus YGL248W, strain PDE1, active compounds read low 1.01 | S. cerevisiae deletion strains, locus YGR078C, strain PAC10, active compounds read low 1.03 | S. cerevisiae deletion strains, locus YGR135W, strain pre9, active compounds read low 0.984 | S. cerevisiae deletion strains, locus YGR229C, strain SMI1, active compounds read low 0.995 | S. cerevisiae deletion strains, locus YGR252W, strain gcn5, active compounds read low 0.972 | S. cerevisiae deletion strains, locus YHR030C, strain SLT2, active compounds read low 0.989 | S. cerevisiae deletion strains, locus YHR079C, strain IRE1 (second series), active compounds read low 0.988 | S. cerevisiae deletion strains, locus YHR094C, strain hxt1, active compounds read low 0.978 | S. cerevisiae deletion strains, locus YHR129C, strain ARP1, active compounds read low 0.996 | S. cerevisiae deletion strains, locus YHR200W, strain rpn10, active compounds read low 0.987 | S. cerevisiae deletion strains, locus YIL066C, strain RNR3, active compounds read low 1 | S. cerevisiae deletion strains, locus YIL073C, strain SPO22, active compounds read low 0.943 | S. cerevisiae deletion strains, locus YIL125W, strain kgd1, active compounds read low 0.987 | S. cerevisiae deletion strains, locus YIR030C, strain dcg1, active compounds read low 0.983 | S. cerevisiae deletion strains, locus YJL095W, strain BCK1, active compounds read low 1.04 | S. cerevisiae deletion strains, locus YJL134W, strain LCB3, active compounds read low 0.991 | S. cerevisiae deletion strains, locus YJL168C, strain set2, active compounds read low 0.985 | S. cerevisiae deletion strains, locus YJL187C, strain SWE1 (second series), active compounds read low 1.01 | S. cerevisiae deletion strains, locus YJR043C, strain POL32, active compounds read low 1.02 | [1] 1.01 | S. cerevisiae deletion strains, locus YKL009W, strain mrt4, active compounds read low 0.974 | S. cerevisiae deletion strains, locus YKL068W, active compounds read low 0.986 | S. cerevisiae deletion strains, locus YKL085W, strain MDH1 (second series), active compounds read low 1.01 | S. cerevisiae deletion strains, locus YKL085W, strain MDH1, active compounds read low 1.01 | S. cerevisiae deletion strains, locus YKL190W, strain CNB1, active compounds read low 1 | S. cerevisiae deletion strains, locus YKR001C, strain vps1, active compounds read low 0.988 | S. cerevisiae deletion strains, locus YLR039C, strain RIC1, active compounds read low 1.01 | S. cerevisiae deletion strains, locus YLR058C, strain SHM2, active compounds read low 0.996 | S. cerevisiae deletion strains, locus YLR102C, strain apc9, active compounds read low 0.98 | S. cerevisiae deletion strains, locus YLR262C, strain YPT6, active compounds read low 1.04 | S. cerevisiae deletion strains, locus YLR268W, strain sec22, active compounds read low 0.987 | S. cerevisiae deletion strains, locus YLR330W, strain CHS5, active compounds read low 0.99 | S. cerevisiae deletion strains, locus YLR342W, strain FKS1 (second series), active compounds read low 0.987 | S. cerevisiae deletion strains, locus YLR371W, strain rom2, active compounds read low 0.972 | S. cerevisiae deletion strains, locus YLR418C, strain cdc73, active compounds read low 0.994 | S. cerevisiae deletion strains, locus YML016C, strain PPZ1, active compounds read low 0.993 | S. cerevisiae deletion strains, locus YML032C, strain rad52, active compounds read low 0.987 | S. cerevisiae deletion strains, locus YML124C, strain tub3, active compounds read low 0.981 | S. cerevisiae deletion strains, locus YMR078C, strain ctf18, active compounds read low 0.984 | S. cerevisiae deletion strains, locus YMR223W, strain ubp8, active compounds read low 0.986 | S. cerevisiae deletion strains, locus YMR263W, strain SAP30, active compounds read low 1.01 | [2] 0.872 | S. cerevisiae deletion strains, locus YNL067W, strain RPL9B, active compounds read low 1.03 | [3] 1.04 | S. cerevisiae deletion strains, locus YNL233W, strain BNI4, active compounds read low 1.01 | S. cerevisiae deletion strains, locus YNL250W, strain rad50, active compounds read low 0.983 | S. cerevisiae deletion strains, locus YNL271C, strain bni1, active compounds read low 0.968 | S. cerevisiae deletion strains, locus YNL298W, strain CLA4, active compounds read low 0.99 | S. cerevisiae deletion strains, locus YNL307C, strain MCK1, active compounds read low 0.989 | S. cerevisiae deletion strains, locus YNR052C, strain pop2, active compounds read low 0.983 | S. cerevisiae deletion strains, locus YOL006C, strain TOP1, active compounds read low 1.05 | S. cerevisiae deletion strains, locus YOL012C, strain htz1 1.02 | S. cerevisiae deletion strains, locus YOL147C, strain pex11, active compounds read low 0.983 | S. cerevisiae deletion strains, locus YOR061W, strain CKA2, active compounds read low 0.993 | S. cerevisiae deletion strains, locus YOR069W, strain VPS5, active compounds read low 0.983 | S. cerevisiae deletion strains, locus YOR136W, strain idh2, active compounds read low 0.995 | S. cerevisiae deletion strains, locus YOR144C, strain elg1, active compounds read low 0.984 | S. cerevisiae deletion strains, locus YOR184W, strain ser1, active compounds read low 0.995 | S. cerevisiae deletion strains, locus YOR316C, strain cot1, active compounds read low 0.972 | S. cerevisiae deletion strains, locus YPR119W, strain clb2, active compounds read low 0.991 | S. cerevisiae deletion strains, locus YPR141C, strain kar3, active compounds read low 0.978 | S. cerevisiae deletion strains, locus YPR163C, strain tif3, active compounds read low 0.988 | S. cerevisiae deletion strains, locus YPR167C, strain met16, active compounds read low 0.978 | S. cerevisiae deletion strains, strain wtn01, active compounds read low 0.992 | S. cerevisiae strains, strain wild type, active compounds read low 0.996
